# In PubChem BioAssay (Tox21):
# Records with an inconclusive call do not appear. The source made the active and inactive calls. Calls come from the whole dose curve; as a rule, active = well fitted activation curve with a large enough effect in the repeat runs; inconclusive = weak or mixed curves; inactive = flat fitted curve, though single readings scatter.
# Assay: A CellTox Green Cytotoxicity Assay to monitor cytotoxicity in HepG2 cells - 16 hour (AID 1224876); note: nearly all actives have a fitted effect of over 45% in size
# Details: CellTox Green fluorescence; series mostly up to 76.8 µM; cytotoxicity increase: at the top concentration
# Description: National Center for Advancing Translational Sciences [NCATS]
# NIH Chemical Genomics Center [NCGC]
# U.S. Environmental Protection Agency [EPA]
# National Institutes of Environmental Health Sciences [NIEHS]
# National Toxicology Program [NTP]
# Cell-based models are critical for drug discovery. Determining the natural cytotoxic effects resulting from test compounds is an essential research activity. A CellTox Green Cytotoxicity Assay to monitor cytotoxicity in real time of continues cell culture during 40 hours of the compound treatment was used to screen Tox21 10K library compounds in HepG2 cells. CellTox Green Cytotoxicity Assay is a nonlytic, homogeneous, biofluorescent method to measure cytotoxicity in cell culture after experimental manipulation. The assay system uses a proprietary asymmetric cyanine dye that is excluded from viable cells but preferentially stains the dead cell's DNA. […] Viable cells produce no appreciable increases in fluorescence. Therefore, the fluorescence signal produced by the binding interaction with dead cell DNA is proportional to cytotoxicity.
# The mixture of HepG2 cell suspension and reagents were dispensed at 600cells/6 ul/well in 1536-well tissue culture treated black solid bottom plates using a Multidrop dispenser. After the assay plates were incubated at a 37 C/5% CO2 incubator for 5 hours, 23 nL of compounds dissolved in DMSO, positive and negative controls was transferred to the assay plate by a pintool work station. The plates were incubated at 37 C for 40 hours. The fluorescence intensity were measured at 0h, 8h, 16h, 24h, 32h and 40h time points using ViewLux plate reader during compound treatment.
# % is set by controls: 0 for no effect and ±100 for the full control effect; potency is the fitted concentration of half-maximal effect.
SMILES,cytotoxicity increase,Potency
CCc1cccc(C)c1N(C(=O)C(=O)O)C(C)COC (stereo not given),6.03% (inactive),
CC(C)(C)c1cc(CCC(=O)OCCSCCOC(=O)CCc2cc(C(C)(C)C)c(O)c(C(C)(C)C)c2)cc(C(C)(C)C)c1O,-5.46% [at 35.3 µM] (inactive),
C/C=C/C(=O)OCC(C)C,2.77% (inactive),
COc1cc(C(C)C)ccc1C,-12.9% [at 15.8 µM] (inactive),
C=C1C(CCl)(CCl)C2(Cl)C(Cl)C(Cl)C1(Cl)C2(Cl)Cl (stereo not given),18.9% (inactive),
COc1cccc(-c2ccc(/C=C\CN3CCCCCC3)cc2Cl)c1,,43.4 µM (active)
CCNc1nc(NC(C)(C)C)nc(OC)n1,3.39% (inactive),
O=C(NCc1ncc(C(F)(F)F)cc1Cl)c1c(Cl)cccc1Cl,-12.2% (inactive),
CCOC(=O)[C@H](O)[C@@H](O)C(=O)OCC,4.46% (inactive),
CN1CCN(C)CC1,-8.18% (inactive),
NC(=O)c1ccccc1Cl,-0.318% (inactive),
CCN(CC)c1ccc(C=O)c(O)c1,6.34% (inactive),
C1=CCCC1,-4.12% (inactive),
O[Si](c1ccccc1)(c1ccccc1)c1ccccc1,0.633% (inactive),
C=Cc1ccc(O)c(OC)c1,2.25% (inactive),
C=COCCCC,-8.27% (inactive),
[Cl][Dy]([Cl])[Cl],-12.2% (inactive),
CC(C)C(=O)C(C)C,-0.942% (inactive),
CSc1nnc(C(C)(C)C)c(=O)[nH]1,1.9% (inactive),
O=C(c1ccccc1)c1ccc(Cl)cc1,2.88% (inactive),

SMILES,cytotoxicity increase,Potency
CCCCCCCCCCCCS(=O)(=O)Cl,-10.9% [at 15.8 µM] (inactive),
c1ccc(C[P+](c2ccccc2)(c2ccccc2)c2ccccc2)cc1,1.44% (inactive),
CC1=C(/C=C/C(C)=C/C=C/C(C)=C\C(=O)O)C(C)(C)CCC1,26.8% (inactive),
CC(C=O)c1ccccc1 (stereo not given),-8.75% (inactive),
O=C(CCN1CCC(c2ccccc2)C1)c1ccc2c(c1)OCCO2 (stereo not given),1.24% [at 35.3 µM] (inactive),
CC(c1cc(C(C)(C)C)cc(C(C)(C)C)c1O)c1cc(C(C)(C)C)cc(C(C)(C)C)c1O,0.684% (inactive),
CCC1(C)C(=O)N(Cl)C(=O)N1Cl (stereo not given),-0.727% (inactive),
C=Cc1ccncc1,2.39% (inactive),
CCCCCCCCSCc1cc(C)c(O)c(CSCCCCCCCC)c1,-1.79% (inactive),
CCCC(C)C=O (stereo not given),-15.4% (inactive),
C=CCc1cc(S(=O)(=O)c2ccc(O)c(CC=C)c2)ccc1O,15.5% (inactive),
Oc1ccc2c(c1)CCC2,-0.263% (inactive),
O=[N+]([O-])c1ccc(CO)cc1,-3.04% (inactive),
Nc1ccc(Oc2cccc(Oc3ccc(N)cc3)c2)cc1,-1.65% (inactive),
O=C1c2ccccc2C(=O)c2c(Cl)cccc21,-3.45% [at 35.3 µM] (inactive),
c1ccc2occc2c1,-3.58% (inactive),
CC(C)c1ccc2sc3ccccc3c(=O)c2c1,0.293% (inactive),
Cc1ccc(S(=O)(=O)C(I)I)cc1,,54.9 µM (active)
CN(C/C=C/c1ccccc1)Cc1cccc2ccccc12,,23.9 µM (active)
CC1=CC[C@@H](C(C)(C)O)CC1,-14.1% (inactive),
